Some test systems named below: T-47D breast; BT-549 breast; MDA-MB-435 melanoma; SW-620 colon; MCF7 breast; HCT-116 colon; HCC-2998 colon; KM12 colon.
Assay in all cases: NCI-60 one-dose screen, 48 h (100 = growth as untreated, 0 = no growth, -100 = all killed)
Common to all, as to conditions: 10 µM unless noted

About 83,000 compounds went through this panel and 20% of them were active in at least one assay; those are over-represented in the sample as a whole.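 Note: values are percent growth. 100 is the growth of untreated cells, values between 100 and 0 indicate rising inhibition; between -100 and 0 indicates cell death.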 Unmarked numbers belong to inactive results. Calls of active or inactive are those of the source. The calls were made as follows: active = growth percent below 10; inactive = the rest.

On to `Nc1nc2ccc3[nH]ncc3c2c2c1CCCC2`, for which the growth was 11% in the assay on T-47D breast; -9.88% (active) with BT-549 breast; 6.3% (active) in the assay on MDA-MB-435 melanoma; 1.68% (active) with SW-620 colon; 7.3% (active) with MCF7 breast; 1.33% (active) in the assay on HCT-116 colon. Moreover, the growth is 9.63% (active) in the assay on HCC-2998 colon and -1.31% (active) with KM12 colon.
Consider `Cc1cc(Nc2ccc(C)c(Cl)c2)n2nc(C(F)(F)F)nc2n1`, for which the growth is -0.705% (active) in the assay on T-47D breast; 69.6% in the assay on BT-549 breast; 34.5% in the assay with MDA-MB-435 melanoma; 40.6% in the assay on SW-620 colon; 77.9% in the assay with MCF7 breast; 18.5% in the assay on HCT-116 colon. The growth in the assay on HCC-2998 colon is 74.5%; with KM12 colon it was 62%.
Consider `COc1cc(Nc2cc(C)nc(N3CCN(c4ccnc5cc(Cl)ccc45)CC3)n2)cc(OC)c1`, for which the growth with T-47D breast was 8.17% (active); in the assay with BT-549 breast, 41.8%; in the assay on MDA-MB-435 melanoma, -2.88% (active); in the assay with SW-620 colon it was 15.9%; in the assay on MCF7 breast, 5.32% (active); with HCT-116 colon, 2.14% (active). Further, the growth in the assay with HCC-2998 colon was 7.77% (active); in the assay on KM12 colon, 3.72% (active).
As to `CCOC(=O)n1cc(-c2nonc2-c2cn(C)c3ncccc23)c2cc(F)ccc21`, the growth was 10.4% with T-47D breast; 93.1% in the assay with BT-549 breast; 94.7% with MDA-MB-435 melanoma; 89.5% with SW-620 colon; 27.2% in the assay on MCF7 breast; 69.5% with HCT-116 colon. Besides, the growth is 86.4% in the assay on HCC-2998 colon and 73.5% in the assay with KM12 colon.
In the case of `CCCOc1cc2ccccc2cc1C(=O)Nc1nc(N)c2c(ccc3nccc32)[nH]1`, the growth with T-47D breast is -51% (active); in the assay on BT-549 breast it was -41% (active); in the assay with MDA-MB-435 melanoma, -94.5% (active); in the assay on SW-620 colon it was -80.4% (active); in the assay on MCF7 breast it was -52.3% (active); in the assay with HCT-116 colon it was -58.9% (active). Also, the values for the growth in the assay with HCC-2998 colon and in the assay with KM12 colon were -68.3% (active) and -72.8% (active), respectively.
On to `CC(=O)O[C@H]1CC[C@]2(C)[C@H]3CC=C4[C@@H]5CC(C)(C)CC[C@]5(C(=O)NCCNCCN)CC[C@@]4(C)[C@]3(C)CC[C@H]2C1(C)C`, for which the growth with T-47D breast is -46.5% (active); in the assay with BT-549 breast it was 92.8%; with MDA-MB-435 melanoma it was -55.5% (active); with SW-620 colon it was -84.6% (active); with MCF7 breast it was -90.7% (active); in the assay with HCT-116 colon, -91.2% (active). In addition, the growth in the assay with HCC-2998 colon was -92.1% (active); in the assay on KM12 colon, 19.7%.
Regarding `CCNC(=O)Oc1ccc(/C(=C(\C)c2ccc(Cl)cc2)c2ccc(OCCN(CC)CC)cc2)cc1`, the growth is 25.5% with T-47D breast; 68.8% in the assay with BT-549 breast; 25% in the assay on MDA-MB-435 melanoma; 2.28% (active) with SW-620 colon; 16.5% in the assay on MCF7 breast; 38.6% in the assay on HCT-116 colon. For the same molecule, the growth is 51% with HCC-2998 colon and 37.5% in the assay with KM12 colon.
For the molecule `COc1ccc2[nH]cc(-c3noc(C(=O)c4cn(C)c5ccc(F)cc45)n3)c2c1`, the growth with T-47D breast was 83.8%; in the assay on BT-549 breast, 88.9%; with MDA-MB-435 melanoma, 102%; in the assay with SW-620 colon, 95.1%; in the assay with MCF7 breast, 58.8%; with HCT-116 colon, 101%. The growth was 101% with HCC-2998 colon and 92.6% with KM12 colon.
In the case of `CN(CCCCCl)P(=O)(OCc1ccc([N+](=O)[O-])o1)C(F)(F)c1ccc(CC(=O)NC[C@@H](O)/C=C\[C@@H](O)[C@H](CO)Cc2ccccc2)cc1` (stereo not given in full), the growth with T-47D breast is 75.5%; with BT-549 breast it was 90.7%; in the assay on MDA-MB-435 melanoma it was 65.4%; in the assay with SW-620 colon, 87.7%; with MCF7 breast it was 59.9%; in the assay with HCT-116 colon it was 93.3%. The growth was 105% in the assay on HCC-2998 colon and 85.5% in the assay with KM12 colon.
On to `CC(O)CN1CC(O)=C(c2nc3ccccc3s2)C1=N` (stereo not given), for which the growth is 104% in the assay on T-47D breast; 109% with BT-549 breast; 98.9% in the assay with MDA-MB-435 melanoma; 108% in the assay with SW-620 colon; 96.3% in the assay with MCF7 breast; 109% with HCT-116 colon. Also, the values for the growth with HCC-2998 colon and with KM12 colon were 8.02% (active) and 117%, respectively.
As for `CSc1nc(Nc2cccc(NC(=O)/C(C#N)=C/c3c(Cl)cccc3Cl)c2)c(C#N)c(-c2cccc([N+](=O)[O-])c2)n1`, the growth was 37.6% with T-47D breast; 71.6% with BT-549 breast; 43.2% in the assay with MDA-MB-435 melanoma; 38.1% with SW-620 colon; 11.3% in the assay on MCF7 breast; 35.6% in the assay on HCT-116 colon. Further, the results for the growth in the assay with HCC-2998 colon and in the assay on KM12 colon were 60.8% and 78.3%, respectively.
As to `O=C1/C(=C/c2ccc(Cl)cc2)SC(=S)N1CCc1ccc(O)cc1`, the growth is 54.2% with T-47D breast; 101% with BT-549 breast; 92.9% in the assay with MDA-MB-435 melanoma; 101% in the assay on SW-620 colon; 114% in the assay on MCF7 breast; 102% in the assay on HCT-116 colon. Further, the growth with HCC-2998 colon is 107%; in the assay on KM12 colon it was 93.6%.
As to `CCCCN(CCCC)CCCn1c(-c2ccccc2)ccc1-c1ccccc1`, the growth was 67.4% with T-47D breast; 74.1% with BT-549 breast; 85.7% in the assay on MDA-MB-435 melanoma; 65.1% in the assay with SW-620 colon; 58.4% in the assay on MCF7 breast; 34.1% in the assay on HCT-116 colon. The figures for the growth with HCC-2998 colon and with KM12 colon were 59.9% and 61.7%, respectively.
Consider `Cc1oc(-c2ccc(Cl)cc2Cl)cc1C(=O)Nc1nccs1`, for which the growth was 70.3% with T-47D breast; 107% in the assay on BT-549 breast; 100% in the assay on MDA-MB-435 melanoma; 94.4% in the assay on SW-620 colon; 60.8% in the assay with MCF7 breast; 67.2% with HCT-116 colon. Besides, the values for the growth in the assay on HCC-2998 colon and in the assay on KM12 colon were 109% and 98.7%, respectively.
In the case of `COc1cccc(-c2nc3sccn3c2-c2ccnc(NCCNS(=O)(=O)c3ccc(F)cc3)c2)c1`, the growth is -4.43% (active) in the assay on T-47D breast; 9.19% (active) in the assay with BT-549 breast; 23.3% with MDA-MB-435 melanoma; 42.5% in the assay on SW-620 colon; 18.7% in the assay with MCF7 breast; 22.2% in the assay on HCT-116 colon. Also, the growth in the assay with HCC-2998 colon is 50.1%; with KM12 colon, 22.3%.

The values are drawn from PubChem BioAssay (NCI).
